The values that follow come from PubChem BioAssay.

Structures are written as SMILES. Active and inactive are the calls of the source.

The target of one test is Albumin (Bos taurus) (UniProt P02769). Kind of test: compounds binding labelled BSA control protein – biochemical, small-molecule microarray, Alexa647 label, 635/667 nm fluorescence, artefact control for SMM control protein annotation, profiling panel (AID 1118).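 Further: score merges 667 nm emission intensity and signal-to-noise per printed compound spot.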 Conditions: BSA-A647 binding, fluorescence 635 nm, higher = more signal.
Chain of Albumin (Bos taurus) (P02769 whole entry, looked up): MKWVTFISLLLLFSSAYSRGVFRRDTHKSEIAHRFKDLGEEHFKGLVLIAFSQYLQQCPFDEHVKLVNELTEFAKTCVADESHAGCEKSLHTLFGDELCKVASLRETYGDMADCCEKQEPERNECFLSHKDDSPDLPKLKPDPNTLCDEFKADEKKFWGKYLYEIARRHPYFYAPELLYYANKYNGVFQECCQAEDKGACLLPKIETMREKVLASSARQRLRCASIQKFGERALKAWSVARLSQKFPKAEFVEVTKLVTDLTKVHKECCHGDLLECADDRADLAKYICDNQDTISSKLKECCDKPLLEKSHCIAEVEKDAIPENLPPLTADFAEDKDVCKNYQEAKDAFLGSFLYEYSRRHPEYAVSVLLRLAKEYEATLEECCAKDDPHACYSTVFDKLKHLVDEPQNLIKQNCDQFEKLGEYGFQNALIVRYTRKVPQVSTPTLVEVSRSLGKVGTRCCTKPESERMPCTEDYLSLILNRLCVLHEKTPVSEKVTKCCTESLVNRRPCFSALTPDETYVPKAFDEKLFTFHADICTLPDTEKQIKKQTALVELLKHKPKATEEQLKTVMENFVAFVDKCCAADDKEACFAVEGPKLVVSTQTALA
The nature of test [1]: probe aXIP binding to arrayed compounds – biochemical, NeuroSMM set, 635/667 nm fluorescence, primary screen (AID 1119).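 Further: probe is the protein aXip251-270 applied at 1 µg/mL to compound-printed slides; binding of probe to printed compounds measured as 667 nm fluorescence plus signal to noise.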 Conditions: small-molecule microarray, higher = more signal, called active from +8 up or from −8 down.
Test [2] can be described thus: probe aNOTCH3 binding on compound microarray – biochemical, small-molecule microarray, 635/667 nm fluorescence, primary screen (AID 1120).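 Further: probe is a biotin-tagged antibody raised against NOTCH3 rather than NOTCH3 protein; score merges spot fluorescence near 667 nm with spot signal to noise.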 The settings on record: higher = more signal.
Test [3] is described as follows: probe aNOTCH2 binding on compound microarray – biochemical, small-molecule microarray, 635/667 nm fluorescence, primary screen (AID 1121).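 Further: score merges feature fluorescence read at 667 nm with its signal to noise.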 Conditions: higher = more signal.
The target in test [4] is Carbonic anhydrase 2 (Homo sapiens) (UniProt P00918). In words: compounds binding carbonic anhydrase 2 – biochemical, small-molecule microarray, Alexa647-labelled CAII, profiling panel (AID 1122). The settings on record: CAII-A647 binding fluorescence, higher = more signal.
Test [5] is described as follows: COS7 lysate on small-molecule microarray, probe aHis, 635 nm (AID 1123).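 Further: z-score combines 667nm fluorescence intensity with signal-to-noise per printed compound spot.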 The settings on record: COS7 cell lysate, fluorescence, higher = more signal.
Test [6] in a line: probe aLAP1 signal on lysate-treated microarray – cell lysate, small-molecule microarray, COS7 lysate, primary screen (AID 1124).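 Further: lysate comes from COS7 cells expressing LAP1 and is applied at 0.3 µg/mL; score merges spot fluorescence near 667 nm with signal-to-noise over triplicate slides.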 Conditions: probe aLAP1, fluorescence, higher = more signal.
Another test relates to Sam68 (KHDRBS1). In words: compounds binding KHDRBS1 protein – biochemical, small-molecule microarray, 635 nm fluorescence, primary screen (AID 1125).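 Further: score merges 667 nm channel intensity with signal to noise over triplicate slides.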 Conditions: higher = more signal.
In test [7] the test system is Chordin-like protein 2 (CHRDL2). In words: compounds binding chordin-like 2 – biochemical, small-molecule microarray, 635 nm fluorescence, primary screen (AID 1126).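 Further: printed compound slides probed with Chrdl2 protein at 4 µg/mL for 1 h at 4 C; score merges 667 nm emission intensity with signal to noise over three replicate slides.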 The settings on record: fluorescence 635 nm, higher = more signal.
Test [8] has as its target Concanavalin-A (Canavalia ensiformis) (UniProt P02866). In words: compounds binding concanavalin A lectin – biochemical, small-molecule microarray, Alexa647 label, 635 nm, artefact control for SMM control protein annotation, primary screen (AID 1127).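 Further: z combines 667 nm emission intensity with signal-to-noise across three replicate slides.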 Conditions: ConA-A647 binding fluorescence, higher = more signal.
The nature of test [9]: compounds binding Alexa647 anti-His antibody – biochemical, small-molecule microarray, 635 nm fluorescence, artefact control for SMM control protein annotation, primary screen (AID 1128).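 Further: score merges feature fluorescence with signal-to-noise for each printed compound spot.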 Conditions: higher = more signal.
Test [10] has as its system Human papillomavirus type 1a E7 protein (residues 1-88). In words: HPV1a E7 small-molecule binders, primary screen, biochemical, small-molecule microarray, residues 1-88, 635 nm (AID 1129). Conditions: small-molecule microarray binding, fluorescence 635 nm; higher = more signal.
For test [11], the target named is Focal adhesion kinase 1 (Homo sapiens) (UniProt Q05397). In words: PTK2 protein binding on printed compound slides – biochemical, small-molecule microarray, 635/667 nm fluorescence, BSA, DTT, primary screen (AID 1130).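 Further: composite of spot emission at 667 nm and signal to noise over triplicate slides.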 The settings on record: 635 nm fluorescence, higher = more signal.
Chain of Focal adhesion kinase 1 (Homo sapiens) (Q05397 whole entry, looked up): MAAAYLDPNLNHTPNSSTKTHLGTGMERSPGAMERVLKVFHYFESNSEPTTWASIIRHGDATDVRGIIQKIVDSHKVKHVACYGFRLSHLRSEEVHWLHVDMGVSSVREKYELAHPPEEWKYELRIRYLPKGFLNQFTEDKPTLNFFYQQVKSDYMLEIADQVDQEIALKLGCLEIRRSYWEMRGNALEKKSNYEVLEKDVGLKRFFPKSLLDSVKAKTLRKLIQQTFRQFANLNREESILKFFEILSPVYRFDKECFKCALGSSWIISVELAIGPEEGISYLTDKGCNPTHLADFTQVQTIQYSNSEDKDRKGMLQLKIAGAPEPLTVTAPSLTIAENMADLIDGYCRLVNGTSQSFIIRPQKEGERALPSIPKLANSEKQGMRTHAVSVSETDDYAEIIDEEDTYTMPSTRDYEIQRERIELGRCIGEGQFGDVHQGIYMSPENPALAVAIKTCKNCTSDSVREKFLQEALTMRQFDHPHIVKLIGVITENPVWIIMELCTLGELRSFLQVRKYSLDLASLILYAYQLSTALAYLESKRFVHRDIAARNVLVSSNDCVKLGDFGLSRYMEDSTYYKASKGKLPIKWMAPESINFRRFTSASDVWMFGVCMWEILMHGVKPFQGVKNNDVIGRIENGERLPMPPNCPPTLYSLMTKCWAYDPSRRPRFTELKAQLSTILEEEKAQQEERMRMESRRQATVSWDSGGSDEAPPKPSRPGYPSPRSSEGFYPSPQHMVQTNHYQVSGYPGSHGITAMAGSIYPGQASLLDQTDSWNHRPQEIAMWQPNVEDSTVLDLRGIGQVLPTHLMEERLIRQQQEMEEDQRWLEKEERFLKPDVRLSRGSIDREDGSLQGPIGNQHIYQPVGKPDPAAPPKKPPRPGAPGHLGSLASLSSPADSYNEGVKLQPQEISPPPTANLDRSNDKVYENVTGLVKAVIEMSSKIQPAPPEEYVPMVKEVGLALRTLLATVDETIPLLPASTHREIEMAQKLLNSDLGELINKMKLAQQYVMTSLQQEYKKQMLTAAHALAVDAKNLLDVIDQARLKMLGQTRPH
The subject of test [12] is Fibrinogen (Alexa647-labelled). Kind of test: Alexa647-fibrinogen binding to printed small molecules – biochemical, small-molecule microarray, 635/667 nm fluorescence, artefact control for SMM control-protein annotation, profiling panel (AID 1131).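 Further: z-score merges 667 nm fluorescence with per-spot signal-to-noise over triplicate slides.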 Conditions: fibrinogen-A647 binding fluorescence, higher = more signal.
Test [13] deals with Follistatin (Homo sapiens) (UniProt P19883). In words: FST protein binding to printed compounds – biochemical, small-molecule microarray, 635/667 nm fluorescence, primary screen (AID 1132). Conditions: 635 nm fluorescence, higher = more signal.
Chain of Follistatin (Homo sapiens) (P19883 whole entry, looked up): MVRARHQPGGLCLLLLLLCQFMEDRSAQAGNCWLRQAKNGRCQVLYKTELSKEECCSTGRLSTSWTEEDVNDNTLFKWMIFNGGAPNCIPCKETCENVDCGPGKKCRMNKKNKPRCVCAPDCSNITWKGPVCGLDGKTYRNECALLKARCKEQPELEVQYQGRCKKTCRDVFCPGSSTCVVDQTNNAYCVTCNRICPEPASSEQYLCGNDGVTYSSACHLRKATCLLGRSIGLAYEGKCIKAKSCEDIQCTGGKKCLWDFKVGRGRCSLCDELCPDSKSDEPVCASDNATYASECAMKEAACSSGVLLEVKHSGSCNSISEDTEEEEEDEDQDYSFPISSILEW
Test [14] has as its target Fibroblast growth factor 2 (Homo sapiens) (UniProt P09038). Kind of test: basic fibroblast growth factor binding to printed compounds – biochemical, small-molecule microarray, 635/667 nm fluorescence, primary screen (AID 1133). Conditions: FGF2, fluorescence 635/667, higher = more signal.
A short description of test [15]: JC-1 mitochondrial potential readout, lung cancer cells – cell-based, A549, JC-1 fluorescence, basal, 24 h, 100 nL, profiling panel (AID 1138).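 Further: A549 lung adenocarcinoma cells under basal conditions with no added stimulus; test concentration not given here.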 Conditions: higher = more signal.
Another test deals with Lefty1. Kind of test: Lefty1 protein binding to printed compounds – biochemical, small-molecule microarray, 635/667 nm fluorescence, primary screen (AID 1139). The settings on record: fluorescence 635/667, higher = more signal.
Test [16] concerns wheat germ agglutinin (Triticum aestivum), Alexa647-labelled. In words: Alexa647-WGA lectin binding to printed small molecules – biochemical, small-molecule microarray, 635/667 nm fluorescence, artefact control for SMM control-protein annotation, profiling panel (AID 1140).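 Further: score merges 667 nm feature emission with signal to noise over triplicate slides.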 The settings on record: WGA-A647 binding, 635 nm fluorescence, higher = more signal.
Test [17] has as its target Luciferin 4-monooxygenase (Photinus pyralis) (UniProt P08659). In words: inhibition of purified Photinus pyralis luciferase – biochemical, luminescence, purified enzyme, 2006 set, primary screen (AID 1141).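 Further: cell-free assay with purified firefly luciferase at 100 ng per well in PBS; test concentration not given here.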 Conditions: purified firefly luciferase, SteadyGlo luminescence, 30 min; higher = more signal, called active from +8 up or from −8 down.

Chain of Luciferin 4-monooxygenase (Photinus pyralis) (P08659 whole entry, looked up): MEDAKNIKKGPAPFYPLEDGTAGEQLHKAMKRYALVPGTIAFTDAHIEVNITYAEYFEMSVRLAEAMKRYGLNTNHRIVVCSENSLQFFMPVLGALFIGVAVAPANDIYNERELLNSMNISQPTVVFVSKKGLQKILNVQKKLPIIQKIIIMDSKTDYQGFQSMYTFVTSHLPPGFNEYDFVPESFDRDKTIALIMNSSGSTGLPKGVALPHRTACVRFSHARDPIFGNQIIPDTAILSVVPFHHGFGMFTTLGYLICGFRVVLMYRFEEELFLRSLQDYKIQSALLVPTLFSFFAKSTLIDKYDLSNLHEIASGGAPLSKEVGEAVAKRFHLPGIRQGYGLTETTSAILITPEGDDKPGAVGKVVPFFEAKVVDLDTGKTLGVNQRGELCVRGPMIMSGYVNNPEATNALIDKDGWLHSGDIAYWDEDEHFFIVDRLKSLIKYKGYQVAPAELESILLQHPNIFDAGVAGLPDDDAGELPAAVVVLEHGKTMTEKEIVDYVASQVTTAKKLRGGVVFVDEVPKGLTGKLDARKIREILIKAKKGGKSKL
Chain of Fibroblast growth factor 2 (Homo sapiens) (P09038 whole entry, looked up): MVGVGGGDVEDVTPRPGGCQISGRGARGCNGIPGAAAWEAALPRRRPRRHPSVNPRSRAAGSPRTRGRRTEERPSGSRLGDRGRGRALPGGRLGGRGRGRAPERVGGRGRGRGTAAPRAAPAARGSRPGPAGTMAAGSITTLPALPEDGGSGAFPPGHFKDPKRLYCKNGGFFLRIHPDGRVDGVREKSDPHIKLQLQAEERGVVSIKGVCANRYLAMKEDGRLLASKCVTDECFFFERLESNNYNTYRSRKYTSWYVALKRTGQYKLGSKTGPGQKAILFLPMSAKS
Chain of Concanavalin-A (Canavalia ensiformis) (P02866 whole entry, looked up): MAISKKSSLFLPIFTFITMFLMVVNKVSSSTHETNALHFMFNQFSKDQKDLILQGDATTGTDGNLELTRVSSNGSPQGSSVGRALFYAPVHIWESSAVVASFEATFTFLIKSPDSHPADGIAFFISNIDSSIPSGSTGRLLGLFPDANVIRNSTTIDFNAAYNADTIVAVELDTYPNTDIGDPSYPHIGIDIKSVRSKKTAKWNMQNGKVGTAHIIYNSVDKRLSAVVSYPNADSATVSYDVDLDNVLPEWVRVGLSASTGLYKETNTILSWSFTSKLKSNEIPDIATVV

On to `C=C(C)C1CCC(C(O)C2C=CC3C(=O)N(C)C(=O)C3N2Nc2cc(OC)c(OC)c(OC)c2)CC1` (stereo not given), for which the composite z-score with Albumin (Bos taurus) is 0.941; in [2], 0.263; in [3], -0.0598; in test [4], 0.703; in test [5], 1.46; in test [6], 0.0507. The composite z-score in the test with Sam68 (KHDRBS1) turned out to be 1.29; in test [7] it was 0.464; in [8], 0.974; in [9], 1.23; in [10], 1.24; in [11], 0.573. The composite z-score in test [12] turned out to be 0.723; in test [13], 1.31; in [14], 0.425; in the test with Lefty1 it was 0.677; in test [16], 0.504. Besides, the composite Z-score in test [1] was -0.0192 (inactive). The z-score is 0.444 in test [15] and -1.07 (inactive) in test [17].

For `COCC1=C2[C@@H](CCc3ccccc3)OB(O)C[C@@H]2[C@@H]2C(=O)N(C)C(=O)[C@@H]2C1`, the composite z-score with Albumin (Bos taurus) is 0.229; in test [2], -0.0918; in test [3] it was -0.108; in test [4], 0.21; in test [5], 0.06; in test [6], -0.179. Moreover, the composite z-score with Sam68 (KHDRBS1) is 0.106; in test [7] it was 0.5; in test [8] it was -0.141; in test [9] it was 0.0751; in [10] it was 0.003; in test [11] it was 0.164. Moreover, the composite z-score in test [12] was 0.353; in test [13], 0.309; in test [14], 0.833; with Lefty1, 0.0961; in test [16] it was -0.098. Moreover, in test [1], the composite Z-score is 0.289 (inactive). Besides, the z-score in test [15] is -0.0837; in test [17], -0.171 (inactive).

For the molecule `C=CCC(OC(C)=O)[C@@H]1[C@@H](N(Cc2ccc(-c3cccc(C(F)(F)F)c3)o2)C(=O)c2cccc3ccccc23)c2cc(OCCCO)ccc2N1C(=O)Cc1ccc(OC)cc1` (stereo not given in full), the composite z-score with Albumin (Bos taurus) is 0.311; in [2] it was -0.027; in test [3], -0.151; in test [4] it was 0.149; in test [5] it was 0.428; in [6], 0.0827. Also, the composite z-score was -0.323 in the test on Sam68 (KHDRBS1); 0.0616 in [7]; -0.422 in test [8]; -0.0466 in test [9]; -1.02 in test [10]; -0.104 in [11]. Also, the composite z-score is -0.765 in [12]; 0.998 in [13]; -0.0117 in [14]; 0.229 in the test with Lefty1; 0.0854 in test [16]. In [1], the composite Z-score is -0.0798 (inactive). Besides, the z-score is -0.465 in test [15] and 0.638 (inactive) in test [17].

As for `CC(C)N1CC=CC23O[C@@H]4/C=C\CCCOC(=O)C4[C@H]2C(=O)N(CCCCCCO)[C@@H]3C1=O` (stereo not given in full), the composite z-score was -0.616 with Albumin (Bos taurus); -0.277 in test [2]; -0.0895 in [3]; 0.938 in test [4]; 1.28 in test [5]; 1.14 in test [6]. In addition, the composite z-score was 0.223 in the test on Sam68 (KHDRBS1); -1.26 in [7]; -1.02 in [8]; 1.3 in test [9]; -0.808 in [10]; 0.0835 in [11]. Besides, the composite z-score in test [12] was -1.38; in test [13] it was -1.04; in test [14], -1.2; in the test on Lefty1, -0.934; in test [16] it was -0.724. Further, the composite Z-score in test [1] was 0.379 (inactive). In addition, the z-score was 1.49 in test [15] and -1.88 (inactive) in test [17].

For the molecule `C=CCC(OC(C)=O)[C@@H]1[C@@H](N(Cc2cccc3ccccc23)C(=O)c2ccc(-c3ccccc3)cc2)c2cc(OCCCO)ccc2N1C(=O)c1ccc(-c2ccccc2)cc1` (stereo not given in full), the composite z-score with Albumin (Bos taurus) is -0.0811; in test [2], -0.0647; in [3] it was -0.0294; in test [4] it was 0.255; in test [5] it was 0.384; in test [6], 0.205. Also, the composite z-score in the test on Sam68 (KHDRBS1) was -0.225; in test [7], -0.046; in [8] it was -0.441; in test [9], -0.811; in test [10], 0.488; in test [11], -0.132. Moreover, the composite z-score in [12] was -0.123; in [13] it was 0.353; in test [14], -0.0952; in the test on Lefty1, 0.0683; in [16], 0.204. In test [1], the composite Z-score was -0.646 (inactive). The z-score is 0.758 in test [15] and -0.0873 (inactive) in [17].
